Reference: PubChem BioAssay (EPA / NIEHS)
Calls of active or inactive are those of the source. How the source made its calls: active means hit-call score of the fitted dose curve at least 0.9, where 1 is the maximum; inactive means score below 0.9.

experiment: ATG_M_61_CIS: Attagene CIS-FACTORIAL HepG2 Assay for M61 Transcription Factor (Internal Marker) (AID 2282937); conditions: HepG2 Attagene CIS-FACTORIAL M61 internal marker reporter; actives raise or lower the signal
Description: ATG_CIS is a cell-based, multiplexed-readout assay that uses HepG2, a human liver cell line, with measurements taken at 24 hours after chemical dosing in a 24-well plate.ATG_M_61_CIS is one of 52 assay component(s) measured or calculated from the ATG_CIS assay. It is designed to make measurements of mRNA induction, a form of inducible reporter, as detected with fluorescence intensity signals by Reverse transcription polymerase chain reaction (RT-PCR) and Capillary electrophoresis technology.Data from the assay component ATG_M_61_CIS was analyzed into 1 assay endpoint. This assay endpoint, ATG_M_61_CIS, was analyzed with bidirectional fitting relative to DMSO as the negative control and baseline of activity. Using a type of inducible reporter, measures of mRNA for gain or loss-of-signal activity can be used to understand the background control at the transcription factor-level as they relate to the gene . Furthermore, this assay endpoint can be referred to as a secondary readout, because this assay has produced multiple assay endpoints where this one serves a background control function. To generalize the intended target to other relatable targets, this assay endpoint is annotated to the background measurement intended target family, where the subfamily is internal marker.
Human liver HepG2 cells are transiently transfected with multiple reporter transcription units (MRTUs) in 6-well plates using FuGene 6 reagent (Roche; 3 ml FuGene/1 mg DNA). The MRTU constructs are regulated by a cis-regulating element (promoter). […] A major difference between the CIS and TRANS system is that in CIS activities of endogenous TFs are measured, whereas the TRANS assay evaluates changes in activities of exogenous, chimeric NR-Gal4 proteins. […] At the end of 24 hour incubation, total RNA was isolated using TriZol reagent (Invitrogen). The isolated RNA is then reverse-transcribed using oligo(dT) primer and Mo-MLV reverse transcriptase (Invitrogen) with DNAse I (Ambion) treatment for 30 min. The one-tenth of the produced cDNA was amplified by PCR using Taq DNA polymerase (Invitrogen) and two reporter sequence-specific primers. The PCR products were fluorescently labeled by primer extension with 6-arboxyfluorescein (6-FAM) 5'-labeled reporter sequence-specific primer (2 min at 95 C, 20 s at 68 C and 10 min at 72 C) and these products were digested with 5U of HpaI (New England Biolabs) for 2h at 37 C. The fragments were purified using Qiaquick PCR columns (Qiagen), analyzed on an ABI 3130xL genetic analyzer (Applied Biosystems) with peak positions identified by using a set of X-rhodamine (ROX)-labeled MapMarker1000 molecular weight standards (BioVentures). The raw capillary electrophoresis data was processed using Attagraph software (Attagene).

outcome, inactive:
CCCCc1ccc(N)cc1
CCC(C)(O)CCC=C(C)C (stereo not given)
C=CC(=O)OCC(O)COc1ccccc1 (stereo not given)
CC(=O)c1c(C)cc(C(C)(C)C)cc1C
CC(C)CCCCCCCOC(=O)c1ccc(C(=O)OCCCCCCCC(C)C)c(C(=O)OCCCCCCCC(C)C)c1
OC[C@H]1O[C@H](O[C@]2(CCl)O[C@H](CCl)[C@@H](O)[C@@H]2O)[C@H](O)[C@@H](O)[C@H]1Cl
CC(C)(N)CO
CC(=O)C(=O)O
CC1(C)[C@@H]2CC[C@@]1(C)[C@H](O)C2
CC(c1cc2ccccc2s1)N(O)C(N)=O (stereo not given)
CN(C)C(=N)N=C(N)N
CN(C)CCCN
CC(=O)Nc1ccc(C)cc1C
CC(C)(C)c1cc(CCC(=O)NN)cc(C(C)(C)C)c1O
N#Cc1nc(Cl)c(Cl)c(Cl)c1Cl
CC1=CCC(O)(C(C)C)CC1 (stereo not given)
O=S(=O)(O)c1cccc2c(S(=O)(=O)O)cccc12
CCc1c(C)cc(N)c(CC)c1N
CC(CCO)CCc1ccccc1 (stereo not given)
C[C@]12CC[C@H]3[C@@H](CCC4=CC(=O)CC[C@@]43C)[C@@H]1CC[C@@H]2C(=O)CO
COc1nc(C)nc(N)n1
CCCCCC=CCC(=O)OC
CCCCC(CC)COCCC#N (stereo not given)
O=C1CCCCCCCCCCOCCCCO1
CC(=O)OCc1ccc2c(c1)OCO2
C=C(C)C(=O)OCc1ccccc1
COC(=O)Cc1cccc2ccccc12
C=C(C)C(=O)NCCCN(C)C
O=C(O)C[C@H](O)C[C@H](O)/C=C/c1c(C2CC2)nc2ccccc2c1-c1ccc(F)cc1
CC1(C)C(=O)N(Br)C(=O)N1Cl
CO[Si](CCCn1c(=O)n(CCC[Si](OC)(OC)OC)c(=O)n(CCC[Si](OC)(OC)OC)c1=O)(OC)OC
c1ccc2c(c1)c1cccc3ccc4cccc2c4c31
COCCOCCOCCOCCOCCO
CC(C)OP(=O)(CP(=O)(OC(C)C)OC(C)C)OC(C)C
CNCCO
O=C(O)CCSCCC(=O)O
OCCN1CCNCC1
O=C(O)c1cccc(C(F)(F)F)c1
CCCCCCCCCCN
CC(=O)O[C@]1(C(C)=O)CC[C@H]2[C@@H]3C[C@H](C)C4=CC(=O)CC[C@]4(C)[C@H]3CC[C@@]21C
